Bioassay records deposited in PubChem BioAssay by several laboratories.
This is a sample that favours compounds with a hit; in the whole collection about 12% have one here.
KCC2 mod: KCC2 (human) Cl- transport modulation; Q9H2X9; KCC2 cells, thallium flux FluoZin-2 fluorescence; B-score of Tl+ flux slope (higher = more flux/activation; lower = inhibition) at 10 µM; 190,000 tested, 2.2% active; AID 1456;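 active means thallium flux slope and its plate-corrected score both differing from the plate sample mean at a set confidence after two filtering rounds, in either direction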;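 further: slope of fluorescence scaled to starting intensity during 10 to 20 s after thallium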
Lmaj promast: reduces viability of Leishmania major promastigotes. resazurin fluorescence viability. inhibition, % at 10 µM. 200,000 tested, 9% active. AID 1063; in the data active means inhibition above about 50%;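 further: promastigotes grown with compound for 44 hours at 28 °C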
Ins promoter up: MIN6 insulin promoter up-regulation; AID 1625; MIN6 insulin promoter-GFP reporter, high-content imaging; hits give high values; z-score at 5 µM; 190,000 tested, 0.3% active;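 active means z-score above 3 at 5 µM with at least 500 cells counted in the well; inconclusive means wells under 500 cells, flagged as cytotoxic or low count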
INS promoter inh: TRM-6 insulin promoter activity inhibition. 130,000 tested, 0.9% active. inhibition, % at 2 µM. TRM-6 cells (human fetal islet line), insulin promoter-eGFP reporter, imaging; reporter expression induced with tamoxifen;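 active means inhibition above the mean plus 3 SD, with well images judged a real hit on visual review, cut at about 60% in these data, passing the limit was not always enough; inconclusive means inhibition over the cutoff but images rejected on review; inactive means inhibition not above the cutoff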
WT yeast gro inh: growth inhibition of WT yeast, mitochondrial fusion screen. mitochondrial fusion phenotypic screen, WT strain. inhibition, % at 10 µM. 190,000 tested, 2.1% active. AID 1362; in the data active means inhibition above about 58%; tested in S. cerevisiae
ROMK primary: human ROMK K+ channel modulation, primary screen; P48048; Tet-inducible ROMK, thallium flux fluorescence; actives lie on both sides; B-score at 10 µM; 130,000 tested, 2% active; AID 1918;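 active means signal ratio slope over the read window, or its plate-corrected B-score, at least 3 SD from the plate mean, either direction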;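 further: B-score of the F/F0 ratio slope over 7 to 12 s after thallium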
Target sequence (P48048 whole entry, looked up): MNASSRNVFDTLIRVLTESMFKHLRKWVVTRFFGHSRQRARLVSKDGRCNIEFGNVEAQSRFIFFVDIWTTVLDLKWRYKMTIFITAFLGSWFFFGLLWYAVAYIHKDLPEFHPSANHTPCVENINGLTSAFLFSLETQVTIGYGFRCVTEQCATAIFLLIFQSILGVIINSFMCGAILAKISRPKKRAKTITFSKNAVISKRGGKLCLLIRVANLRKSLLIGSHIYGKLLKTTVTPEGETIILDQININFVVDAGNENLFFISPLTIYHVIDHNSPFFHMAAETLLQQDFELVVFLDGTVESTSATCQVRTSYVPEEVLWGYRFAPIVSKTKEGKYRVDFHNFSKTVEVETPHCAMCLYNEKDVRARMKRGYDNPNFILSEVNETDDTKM
KCC2 sec1: confirmation of human KCC2 transport modulators. shares compounds with KCC2 mod. HEK293-KCC2, thallium flux, FluoZin2 fluorescence; hits give high values. normalised thallium flux (F/F0 slope) at 10 µM. 3,700 tested, 15% active;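 active means thallium flux slope above the same plate's solvent-only control mean plus 3 SD; inconclusive means the two replicate wells disagree; inactive means no significant difference from solvent-only control wells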
KCC2 bumet counter: thallium flux despite bumetanide block in KCC2 cells, secondary assay 3; normalized thallium flux at 10 µM; 3,700 tested, 49% active; HEK293-KCC2 + bumetanide/ouabain, thallium flux FluoZin2; hits give high values; shares compounds with KCC2 mod;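 active means thallium entry rate above the same plate's blocked-transporter control wells by more than 3 SD; inconclusive means the two repeat wells disagree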;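 further: raw slope of fluorescence over initial fluorescence between 10 and 20 s after thallium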
KCC2 sec2: KCC2 (human) modulation, second secondary assay. 3,700 tested, 23% active. normalized thallium flux at 10 µM. AID 1715. HEK293-KCC2, thallium flux FluoZin2 fluorescence; actives lie on both sides; F/F0 rise rate, 10–20 s post-thallium. shares compounds with KCC2 mod;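 active means thallium flux slope more than 3 SD above or below the plate's solvent-only control mean, mostly below; inconclusive means the two repeat wells disagreed; inactive means no significant shift from solvent-only controls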;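 further: raw slope with 0.1% DMSO as baseline and bumetanide as block control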
HEK counter1: parental HEK flux effect, counter-screen. shares compounds with KCC2 mod. HEK293 parental cells, thallium flux FluoZin2, ouabain; baseline-ratio fluorescence slope, 10–20 s after thallium. thallium flux rate (normalised fluorescence) at 10 µM. 3,700 tested, 46% active;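 active means thallium flux rate significantly above the same plate's solvent-only control wells, beyond their mean plus 3 SD; inconclusive means the two replicate wells gave conflicting results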
KCC2 retest ouab: KCC2 (human) modulation, ouabain retest; HEK293-KCC2, thallium flux FluoZin2 fluorescence; bidirectional: low = inhibitor, high = activator; raw Tl+ flux slope (below DMSO = inhibition, above = activation) at 10 µM; 3,700 tested, 48% active; shares compounds with KCC2 mod;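 active means thallium flux slope beyond 3 SD from same-plate DMSO control mean in most replicates, usually higher, sometimes lower; inconclusive means repeat tests gave conflicting results; inactive means no significant difference from controls in most replicates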;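 further: slope of initial-normalized fluorescence between seconds 10 and 20 after thallium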
HEK293 Tl flux2: parental HEK flux effect, counter-screen 2 | shares compounds with KCC2 mod | HEK293 parental, thallium flux FluoZin-2 fluorescence slope | thallium flux slope at 10 µM | 3,700 tested, 33% active;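 active means thallium flux slope above the same plate's solvent-control mean plus 3 SD in both duplicate wells; inconclusive means duplicate wells that disagreed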;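 further: run without ouabain in cells lacking the KCC2 cotransporter; slope of fluorescence scaled to its starting value between 10 and 20 s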
The depositor's hits bear a star.

What do the screens show for `CCCCn1c(=O)c(CC(C)=O)nc2ccccc21`?
Lmaj promast: 0.6; Ins promoter up: -0.33; INS promoter inh: 15.4; WT yeast gro inh: -11.6; ROMK primary: 0.0767

How did COC(=O)c1sc(NC(=S)NC(=O)c2ccccc2C)nc1C do in these assays?
KCC2 mod: 91.9*; Lmaj promast: -9.4; Ins promoter up: 0.03; WT yeast gro inh: 19.9; ROMK primary: 2.07; KCC2 sec1: 0.0495*; KCC2 bumet counter: 0.15*; KCC2 sec2: 0.0418*; HEK counter1: 0.101*; KCC2 retest ouab: 0.0875*; HEK293 Tl flux2: 0.0329*

How did CC(C)Nc1oc(Cc2cccc3ccccc23)nc1C#N do in these assays?
KCC2 mod: -4.51*; Lmaj promast: 9.9; Ins promoter up: -1.19; INS promoter inh: -27.3; WT yeast gro inh: 4.7; KCC2 sec1: 0.00677; KCC2 bumet counter: 0.00551; KCC2 sec2: inconclusive; HEK counter1: inconclusive; KCC2 retest ouab: 0.0137*; HEK293 Tl flux2: 0.0115

How did COc1ccc2c(c1)O[C@@H](c1cccc(C(F)(F)F)c1)[C@H](O)C2=O do in these assays?
KCC2 mod: 8.78*; Lmaj promast: 33.7; Ins promoter up: -0.71; INS promoter inh: -72.7; WT yeast gro inh: 7.5; ROMK primary: 0.965; KCC2 sec1: 0.00775; KCC2 bumet counter: 0.00931*; KCC2 sec2: 0.0312; HEK counter1: 0.0112*; KCC2 retest ouab: inconclusive; HEK293 Tl flux2: inconclusive

How did CN(C)CC(O)COc1cccc(OCC(O)CN(C)C)c1 (stereo not given) do in these assays?
Lmaj promast: -4.9; Ins promoter up: -0.21; WT yeast gro inh: -11.2; ROMK primary: 0.0221; KCC2 sec1: 0.00752; KCC2 bumet counter: 0.00442; KCC2 sec2: 0.031; HEK counter1: 0.00795; KCC2 retest ouab: 0.0197; HEK293 Tl flux2: 0.0102

How did O=C(Nc1ccccc1-c1ccccc1)C1CCCC1 do in these assays?
KCC2 mod: -0.302; Lmaj promast: 0.1; Ins promoter up: -0.24; WT yeast gro inh: 0.3; ROMK primary: 0.444

What do the screens show for `COC(=O)C1=C(C)C(c2ccc(OC)cc2)NC(=S)N1` (stereo not given)?
KCC2 mod: 1.09; Lmaj promast: 2.2; Ins promoter up: 0.09; WT yeast gro inh: 6.0; ROMK primary: 0.281

Results for O=S(=O)(Nc1cc(Sc2cccc3cccnc23)c(O)c2ccccc12)c1ccccc1 ?
KCC2 mod: 47.7*; Lmaj promast: 100.3*; Ins promoter up: inconclusive; INS promoter inh: -169.0; WT yeast gro inh: 47.2; KCC2 sec1: 0.0351*; KCC2 bumet counter: 0.0799*; KCC2 sec2: 0.044*; HEK counter1: 0.0491*; KCC2 retest ouab: 0.0577*; HEK293 Tl flux2: 0.0152*

Results for O=c1c2cc(Cl)ccc2nc(-c2ccccc2)n1O ?
KCC2 mod: 49.7*; Lmaj promast: -4.3; Ins promoter up: 0.14; WT yeast gro inh: 1.9; ROMK primary: 2.59; KCC2 sec1: 0.0315*; KCC2 bumet counter: 0.0731*; KCC2 sec2: 0.0331; HEK counter1: 0.0339*; KCC2 retest ouab: 0.0516*; HEK293 Tl flux2: 0.0179*

What do the screens show for `Cc1c(NC(=O)NCCN2C(=O)C3C4C=CC(C4)C3C2=O)c(=O)n(-c2ccccc2)n1C` (stereo not given)?
KCC2 mod: -2.61; Lmaj promast: -5.1; Ins promoter up: -0.05; WT yeast gro inh: 12.1

What do the screens show for `O=C(NCC(c1cccs1)N1CCOCC1)c1ccccc1NS(=O)(=O)c1ccc(Cl)c([N+](=O)[O-])c1` (stereo not given)?
KCC2 mod: -3.6*; Lmaj promast: 0.8; Ins promoter up: 0.06; WT yeast gro inh: 14.0; KCC2 sec1: 0.00697; KCC2 bumet counter: 0.00481; KCC2 sec2: 0.0265*; HEK counter1: 0.00608*; KCC2 retest ouab: 0.0162*; HEK293 Tl flux2: inconclusive

Results for CN1CCN(S(=O)(=O)c2ccc(-c3ccc(Cl)cc3)cc2)CC1 ?
Lmaj promast: 7.3; Ins promoter up: 0.14; INS promoter inh: 4.1; WT yeast gro inh: -13.9; KCC2 sec1: 0.00663; KCC2 bumet counter: 0.00594; KCC2 sec2: 0.0319; HEK counter1: 0.00706; KCC2 retest ouab: 0.0173*; HEK293 Tl flux2: 0.00963

What do the screens show for `S=c1nc(-c2ccccc2)n(CCCN2CCOCC2)c2c1CCCC2`?
KCC2 mod: 12.4*; Lmaj promast: -5.9; Ins promoter up: 0.3; INS promoter inh: 10.7; WT yeast gro inh: 4.1; KCC2 sec1: 0.0184*; KCC2 bumet counter: 0.0241*; KCC2 sec2: 0.034; HEK counter1: 0.026*; KCC2 retest ouab: 0.0375*; HEK293 Tl flux2: inconclusive

Results for Cc1[nH]c2ccccc2c1C(=O)COC(=O)CCS(=O)(=O)c1ccccc1Cl ?
KCC2 mod: -3.1*; Lmaj promast: 60.2*; Ins promoter up: 0.49; INS promoter inh: -24.0; WT yeast gro inh: 8.0; KCC2 sec1: 0.0103; KCC2 bumet counter: inconclusive; KCC2 sec2: 0.0343; HEK counter1: 0.00396; KCC2 retest ouab: 0.017*; HEK293 Tl flux2: 0.0118

How did CC(C)(C)C1C/C(=C/c2ccccn2)C(=O)/C(=C/c2ccccn2)C1 (stereo not given) do in these assays?
KCC2 mod: -3.41*; Lmaj promast: 100.6*; Ins promoter up: inconclusive; INS promoter inh: inactive; WT yeast gro inh: 68.9*; ROMK primary: -0.933; KCC2 sec1: 0.0106; KCC2 bumet counter: 0.0094*; KCC2 sec2: 0.0301; HEK counter1: 0.0095*; KCC2 retest ouab: 0.0227; HEK293 Tl flux2: inconclusive

Results for O=C(Cn1ccc2ccccc2c1=O)N1CCN(c2cccc(Cl)c2)CC1 ?
KCC2 mod: -1.21; Lmaj promast: -5.2; WT yeast gro inh: -20.8

What do the screens show for `CC(=O)Oc1ccc(-c2cccc(C(=O)OCC(=O)N(C)c3ccccc3)c2)cc1`?
KCC2 mod: -1.43; Lmaj promast: 5.2; Ins promoter up: -0.03; WT yeast gro inh: 14.4

What do the screens show for `COc1cccc(NC(=S)N/N=C2\CC3CCC2(C)C3(C)C)c1` (stereo not given)?
KCC2 mod: 10.9*; Lmaj promast: 88.7*; Ins promoter up: 1.91; WT yeast gro inh: 70.7*; ROMK primary: -0.757; KCC2 sec1: 0.00789; KCC2 bumet counter: 0.0272*; KCC2 sec2: inconclusive; HEK counter1: 0.0244*; KCC2 retest ouab: 0.031*; HEK293 Tl flux2: 0.0301*
